# Reference: PubChem BioAssay (NCATS)
# Inconclusive results are not listed. The source made the active and inactive calls. Unless noted, the call rests on the fitted dose curve; in most records, active means well fitted curve in the direction sought with a large enough effect; inconclusive means small, poorly fitted or top-dose-only effect, or another doubt; inactive means no such curve, though single readings can be large; an effect the other way counts as inactive or inconclusive.
# Columns and labels:
# [1] = target: Cytochrome P450 2D6 (Homo sapiens) (UniProt P10635); test: Cytochrome P450 family 2 subfamily D member 6 (CYP2D6) small molecule antagonists: luciferase biochemical (cell-free) qHTS assay (AID 1645840; active means well fitted curve in the direction sought with a large enough effect in the repeat runs; an effect the other way counts as inactive or inconclusive; further: nearly all actives have a fitted effect of over 55% in size; further: potency means the concentration at half of the fitted maximal effect; on activity change, negative = inhibition: on the % scale 0 is the no-effect control and ±100 the full control effect); details: P450-Glo CYP2D6 enzyme, luciferin luminescence, 1 h; series mostly up to 57.4 µM
# Chain of Cytochrome P450 2D6 (Homo sapiens) (P10635 whole entry, looked up): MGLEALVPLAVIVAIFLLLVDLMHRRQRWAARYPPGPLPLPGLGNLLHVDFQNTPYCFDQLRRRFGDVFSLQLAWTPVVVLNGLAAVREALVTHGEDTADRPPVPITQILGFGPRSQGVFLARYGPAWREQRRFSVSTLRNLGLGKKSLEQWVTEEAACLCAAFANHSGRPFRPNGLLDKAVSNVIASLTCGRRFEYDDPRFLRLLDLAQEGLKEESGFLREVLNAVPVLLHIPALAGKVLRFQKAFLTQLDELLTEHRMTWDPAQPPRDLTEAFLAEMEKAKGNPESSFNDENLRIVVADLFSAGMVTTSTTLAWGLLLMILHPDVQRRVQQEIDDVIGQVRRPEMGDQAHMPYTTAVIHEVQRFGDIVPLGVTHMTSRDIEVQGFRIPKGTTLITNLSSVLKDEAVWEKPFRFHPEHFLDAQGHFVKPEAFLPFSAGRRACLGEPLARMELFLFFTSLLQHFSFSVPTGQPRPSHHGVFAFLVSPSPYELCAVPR
# Outline: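 P450-Glo luminescent screen: recombinant CYP2D6 enzyme–proluciferin substrate mix preincubated with compound 10 min at room temperature, then NADPH regeneration added for 1 h at room temperature. Detection reagent added for 20 min; luciferin light read as relative luminescence units.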
# [2] = Primary qHTS for inhibitors of nuclear receptor binding SET domain protein 2 (NSD2) in an isogenic RCH-ACV NSD2 p.E1099K mutant (9B) (AID 1645876); details: RCH-ACV NSD2 E1099K (9B) viability, CellTiter-Glo, 72 h; series mostly up to 44.9 µM; further: nearly all actives have a fitted effect of over 70% in size; further: potency means the concentration at half of the fitted maximal effect
# [3] = Primary qHTS for inhibitors of nuclear receptor binding SET domain protein 2 (NSD2) in an RCH-ACV wild type WT cells (2C) (AID 1645877); details: RCH-ACV (leukaemia line) NSD2 WT (2C) viability, CellTiter-Glo, 72 h; series mostly up to 44.9 µM; further: nearly all actives have a fitted effect of over 70% in size; further: potency means the concentration at half of the fitted maximal effect
# [4] = target: Cytochrome P450 2C9 (Homo sapiens) (UniProt P11712); test: Cytochrome P450 family 2 subfamily C member 9 (CYP2C9) small molecule antagonists: luciferase biochemical (cell-free) qHTS assay (AID 1645842; active means well fitted curve in the direction sought with a large enough effect in the repeat runs; an effect the other way counts as inactive or inconclusive; further: nearly all actives have a fitted effect of over 55% in size; further: potency means the concentration at half of the fitted maximal effect; on activity change, negative = inhibition: on the % scale 0 is the no-effect control and ±100 the full control effect); details: P450-Glo CYP2C9 enzyme assay, luciferin luminescence; series mostly up to 57.4 µM
# Chain of Cytochrome P450 2C9 (Homo sapiens) (P11712 whole entry, looked up): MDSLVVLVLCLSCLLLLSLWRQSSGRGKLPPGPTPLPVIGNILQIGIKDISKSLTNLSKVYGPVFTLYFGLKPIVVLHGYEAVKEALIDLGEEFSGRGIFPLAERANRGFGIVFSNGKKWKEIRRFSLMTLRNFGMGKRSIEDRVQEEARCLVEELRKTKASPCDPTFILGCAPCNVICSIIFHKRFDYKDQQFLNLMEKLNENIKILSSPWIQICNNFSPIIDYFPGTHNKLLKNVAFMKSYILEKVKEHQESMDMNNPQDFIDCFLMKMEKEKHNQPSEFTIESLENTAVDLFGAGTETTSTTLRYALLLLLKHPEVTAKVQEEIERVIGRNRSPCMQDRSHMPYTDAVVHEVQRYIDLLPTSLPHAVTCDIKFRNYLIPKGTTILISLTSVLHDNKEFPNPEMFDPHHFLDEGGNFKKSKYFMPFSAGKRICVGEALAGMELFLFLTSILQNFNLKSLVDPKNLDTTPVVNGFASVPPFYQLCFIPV
# Outline: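 Luminescence, after 20 min with luciferin detection reagent, reflected CYP2C9 turnover during a 1 h NADPH-driven reaction at 37C. Enzyme-substrate mix contained 0.4% bovine serum albumin and was preincubated with compound 10 min at room temperature.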
# Papain (Carica papaya) = Papain (Carica papaya) (UniProt P00784); test: Primary qHTS assay for inhibitors of the protease papain (AID 1645873); details: papain Z-FR-AMC cleavage, AMC fluorescence; series mostly up to 49.8 µM;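 further: papain turnover of Z-FR-AMC read as the AMC fluorescence gain over 10 min; on the % scale 0 is the no-effect control and ±100 the full control effect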
# Chain of Papain (Carica papaya) (P00784 whole entry, looked up): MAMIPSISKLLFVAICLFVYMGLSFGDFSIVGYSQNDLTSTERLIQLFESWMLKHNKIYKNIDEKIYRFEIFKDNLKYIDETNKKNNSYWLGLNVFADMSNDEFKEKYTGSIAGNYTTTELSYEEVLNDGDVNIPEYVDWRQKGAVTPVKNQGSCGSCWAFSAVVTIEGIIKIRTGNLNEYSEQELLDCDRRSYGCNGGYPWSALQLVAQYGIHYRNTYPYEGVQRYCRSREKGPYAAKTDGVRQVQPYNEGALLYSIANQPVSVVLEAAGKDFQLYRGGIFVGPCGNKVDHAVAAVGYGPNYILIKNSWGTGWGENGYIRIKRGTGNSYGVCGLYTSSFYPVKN
# [5] = NCATS anti-infectives library activity on HEK293 viability as a counter-qHTS vs the C. elegans viability qHTS (AID 1745854); details: HEK293 viability counter-screen; series mostly up to 41.8 µM;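 further: HEK293 cells exposed to compounds for 24 hr before the viability read; on the % scale 0 is the no-effect control and ±100 the full control effect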
# Outline: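 Compounds were acoustically plated (several concentrations, 1:5, final up to 41.7 uM), then 1500 HEK293 cells added per well and incubated 24 hr at 37C, 5% CO2. CellTiter-Glo was added and luminescence read after 10 min.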
# [6] = target: Rap guanine nucleotide exchange factor 3 (Homo sapiens) (UniProt O95398); test: Confirmatory qHTS for antagonist of cAMP-regulated guanine nucleotide exchange factor 3 (EPAC1) (AID 1645880); details: EPAC1 Rap1B-BODIPY-GDP exchange, fluorescence; series mostly up to 115 µM; further: nearly all actives have a fitted effect of over 55% in size; further: potency means the concentration at half of the fitted maximal effect
# Chain of Rap guanine nucleotide exchange factor 3 (Homo sapiens) (O95398 whole entry, looked up): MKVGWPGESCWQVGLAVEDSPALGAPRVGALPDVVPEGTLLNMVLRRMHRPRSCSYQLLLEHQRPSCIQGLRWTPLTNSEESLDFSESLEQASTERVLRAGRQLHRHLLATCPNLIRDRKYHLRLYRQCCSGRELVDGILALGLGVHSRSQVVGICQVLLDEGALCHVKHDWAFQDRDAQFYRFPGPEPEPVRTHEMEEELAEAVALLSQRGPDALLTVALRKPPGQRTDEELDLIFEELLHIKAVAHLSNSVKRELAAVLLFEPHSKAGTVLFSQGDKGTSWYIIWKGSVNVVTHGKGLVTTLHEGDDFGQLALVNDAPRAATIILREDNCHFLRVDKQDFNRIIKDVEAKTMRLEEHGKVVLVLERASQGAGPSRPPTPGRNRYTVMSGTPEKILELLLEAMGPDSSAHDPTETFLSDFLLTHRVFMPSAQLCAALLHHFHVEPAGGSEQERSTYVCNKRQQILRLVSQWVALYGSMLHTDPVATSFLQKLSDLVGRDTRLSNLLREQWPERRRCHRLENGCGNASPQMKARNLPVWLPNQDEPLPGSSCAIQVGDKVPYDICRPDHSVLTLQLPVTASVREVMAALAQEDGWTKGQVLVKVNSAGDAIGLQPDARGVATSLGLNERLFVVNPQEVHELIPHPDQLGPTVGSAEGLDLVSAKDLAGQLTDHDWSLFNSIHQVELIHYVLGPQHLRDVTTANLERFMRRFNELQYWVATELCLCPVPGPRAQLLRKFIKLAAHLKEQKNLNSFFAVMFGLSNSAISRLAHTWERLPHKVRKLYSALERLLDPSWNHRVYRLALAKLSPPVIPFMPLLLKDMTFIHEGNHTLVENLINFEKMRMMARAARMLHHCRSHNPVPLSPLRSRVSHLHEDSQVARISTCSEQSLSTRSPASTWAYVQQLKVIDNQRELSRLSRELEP
# Outline: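 Nucleotide exchange uses 100 nM EPAC1, 250 nM RAP1B-BODIPY-GDP and 50 uM GDP, with compounds in a concentration-titration series. After 5 min at room temperature, fluorescence (480 nm ex/540 nm em) is read every 5 min for 30 min. Data are normalized to control ATA and DMSO.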
# [7] = target: Rap guanine nucleotide exchange factor 4 (Homo sapiens) (UniProt Q8WZA2); test: Confirmatory qHTS for agonist of cAMP-regulated guanine nucleotide exchange factor 4 (EPAC2) (AID 1645884); details: EPAC2 GEF activity, Rap1B-BODIPY-GDP fluorescence; series mostly up to 154 µM;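 further: nucleotide exchange releases bodipy-GDP from Rap1 and this lowers its fluorescence; nearly all actives have a fitted effect of over 65% in size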; further: potency means the concentration at half of the fitted maximal effect
# Chain of Rap guanine nucleotide exchange factor 4 (Homo sapiens) (Q8WZA2 whole entry, looked up): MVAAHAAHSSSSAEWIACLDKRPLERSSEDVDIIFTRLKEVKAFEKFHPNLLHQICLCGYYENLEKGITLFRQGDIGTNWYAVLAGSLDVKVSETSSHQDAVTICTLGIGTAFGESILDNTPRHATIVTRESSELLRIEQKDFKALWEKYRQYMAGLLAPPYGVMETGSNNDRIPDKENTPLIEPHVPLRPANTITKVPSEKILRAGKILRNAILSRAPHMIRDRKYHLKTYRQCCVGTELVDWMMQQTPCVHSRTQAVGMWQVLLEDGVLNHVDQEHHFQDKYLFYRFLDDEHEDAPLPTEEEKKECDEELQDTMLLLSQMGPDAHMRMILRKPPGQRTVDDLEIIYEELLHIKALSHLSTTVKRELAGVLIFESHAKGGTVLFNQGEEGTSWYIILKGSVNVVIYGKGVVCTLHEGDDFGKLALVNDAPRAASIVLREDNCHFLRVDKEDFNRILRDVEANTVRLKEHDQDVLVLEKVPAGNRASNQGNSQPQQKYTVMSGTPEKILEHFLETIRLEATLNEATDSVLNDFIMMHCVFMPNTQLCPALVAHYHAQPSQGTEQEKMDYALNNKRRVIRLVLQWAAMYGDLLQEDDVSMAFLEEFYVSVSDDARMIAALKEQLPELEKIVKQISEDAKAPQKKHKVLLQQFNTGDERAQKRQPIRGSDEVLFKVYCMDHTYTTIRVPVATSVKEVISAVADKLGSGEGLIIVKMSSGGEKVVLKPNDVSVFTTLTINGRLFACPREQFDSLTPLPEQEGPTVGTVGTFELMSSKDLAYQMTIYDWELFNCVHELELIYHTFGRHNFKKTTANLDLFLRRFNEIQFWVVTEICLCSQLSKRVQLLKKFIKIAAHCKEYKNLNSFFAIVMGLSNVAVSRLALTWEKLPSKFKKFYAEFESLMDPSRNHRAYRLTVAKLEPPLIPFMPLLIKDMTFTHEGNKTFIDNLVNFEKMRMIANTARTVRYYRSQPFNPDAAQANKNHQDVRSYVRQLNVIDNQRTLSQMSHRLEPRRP
# [8] = target: Rap guanine nucleotide exchange factor 4 (Homo sapiens) (UniProt Q8WZA2); test: Confirmatory qHTS for antagonist of cAMP-regulated guanine nucleotide exchange factor 4 (EPAC2) (AID 1645885); details: EPAC2 Rap1B-BODIPY-GDP exchange fluorescence, biochemical; series mostly up to 114 µM; further: nearly all actives have a fitted effect of over 25% in size; further: potency means the concentration at half of the fitted maximal effect
# [9] = target: Rap guanine nucleotide exchange factor 3 (Homo sapiens) (UniProt O95398); test: Confirmatory qHTS for agonist of cAMP-regulated guanine nucleotide exchange factor 3 (EPAC1) (AID 1645881); details: EPAC1 Rap1B BODIPY-GDP exchange fluorescence, 100% = cAMP control response; series mostly up to 154 µM;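 further: EPAC1 catalysed release of BODIPY-GDP from Rap1B seen as fluorescence loss; nearly all actives have a fitted effect of over 75% in size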
# [10] = target: Catechol O-methyltransferase (Homo sapiens) (UniProt P21964); test: Confirmatory Screen for Target Class Profiling of Small Molecule Inhibitors of Methyltransferases (AID 1745852; calls by dose curve); details: MTase-Glo luminescence, SAH detection, recombinant enzyme; measured here: COMT max response; stronger effect = lower value
# Chain of Catechol O-methyltransferase (Homo sapiens) (P21964 whole entry, looked up): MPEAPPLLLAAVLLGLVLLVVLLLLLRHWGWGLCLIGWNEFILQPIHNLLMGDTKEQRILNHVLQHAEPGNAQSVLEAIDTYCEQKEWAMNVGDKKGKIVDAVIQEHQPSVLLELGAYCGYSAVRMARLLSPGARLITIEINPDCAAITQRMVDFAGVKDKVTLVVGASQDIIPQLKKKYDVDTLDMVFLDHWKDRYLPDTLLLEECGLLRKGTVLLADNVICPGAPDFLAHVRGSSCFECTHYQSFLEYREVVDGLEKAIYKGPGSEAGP
# [11] = target: Guanidinoacetate N-methyltransferase (Homo sapiens) (UniProt Q14353); test: as above; details: MTase-Glo luminescence, SAH detection, recombinant enzyme; at 57.3 µM (top of the series)
# [12] = target: Nicotinamide N-methyltransferase (Homo sapiens) (UniProt P40261); test: as above; details: MTase-Glo luminescence, SAH detection, recombinant enzyme; measured here: NNMT max response; stronger effect = lower value
# Chain of Nicotinamide N-methyltransferase (Homo sapiens) (P40261 whole entry, looked up): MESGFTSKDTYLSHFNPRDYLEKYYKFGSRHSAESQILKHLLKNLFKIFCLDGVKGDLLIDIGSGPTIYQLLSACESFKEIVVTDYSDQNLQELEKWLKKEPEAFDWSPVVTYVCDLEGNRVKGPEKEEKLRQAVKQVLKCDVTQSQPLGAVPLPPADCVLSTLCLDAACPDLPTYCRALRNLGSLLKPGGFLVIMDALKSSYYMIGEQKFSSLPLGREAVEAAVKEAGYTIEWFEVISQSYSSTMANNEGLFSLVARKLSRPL
# [13] = target: Phenylethanolamine N-methyltransferase (Homo sapiens) (UniProt P11086); test: as above; details: MTase-Glo luminescence, SAH detection, recombinant enzyme; measured here: PNMT max response; stronger effect = lower value
# Chain of Phenylethanolamine N-methyltransferase (Homo sapiens) (P11086 whole entry, looked up): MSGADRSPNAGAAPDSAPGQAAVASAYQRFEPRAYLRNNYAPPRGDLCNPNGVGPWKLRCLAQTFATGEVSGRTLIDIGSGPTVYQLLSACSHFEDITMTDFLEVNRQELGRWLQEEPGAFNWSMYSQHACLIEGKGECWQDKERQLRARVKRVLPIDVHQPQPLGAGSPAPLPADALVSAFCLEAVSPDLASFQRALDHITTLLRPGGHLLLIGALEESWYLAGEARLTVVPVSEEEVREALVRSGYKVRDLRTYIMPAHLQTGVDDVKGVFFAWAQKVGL
compound,measurement,setting,value
CCCCCCCCCCCCCCCC[N+](C)(C)CC,Potency,[1],0.174 µM (active)
same,Potency,[2],0.335 µM (active)
same,Potency,[3],0.299 µM (active)
CCN(CC)CCOc1ccc(C(O)(Cc2ccc(Cl)cc2)c2ccc(C)cc2)cc1 (stereo not given),Potency,[1],0.617 µM (active)
same,Potency,[2],5.31 µM (active)
same,Potency,[3],2.66 µM (active)
C[C@H]1[C@H](NC(=O)/C(=N/OC(C)(C)C(=O)O)c2csc(N)n2)C(=O)N1S(=O)(=O)O (stereo in doubt),Potency,[4],inactive
same,Potency,[2],inactive
same,Potency,[3],inactive
Oc1ccc(O)cc1,Potency,[4],inactive
same,Potency,Papain (Carica papaya),inactive
same,Potency,[2],11.9 µM (active)
same,Potency,[3],15 µM (active)
CCC(NC(C)C)C(O)c1ccc(O)c(O)c1 (stereo not given),Potency,[4],15.1 µM (active)
same,Potency,Papain (Carica papaya),inactive
CC(C)=CCC1C(=O)N(c2ccccc2)N(c2ccccc2)C1=O,Potency,[4],inactive
same,Potency,[2],16.8 µM (active)
same,Potency,[3],15 µM (active)
CCN(CC)C(=O)/C(C#N)=C/c1cc(O)c(O)c([N+](=O)[O-])c1,Potency,[1],inactive
same,Potency,[4],0.0436 µM (active)
same,Potency,[5],inactive
CCCCOc1ccc(C(=O)CCN2CCCCC2)cc1,Potency,[1],4.9 µM (active)
same,Potency,[2],15 µM (active)
same,Potency,[3],13.3 µM (active)
C#C[C@]1(O)CC[C@H]2[C@@H]3CCc4cc(OC5CCCC5)ccc4[C@H]3CC[C@@]21C,Potency,[4],8.71 µM (active)
same,Potency,[2],inactive
C[C@@H]1CN(CCCn2c3ccccc3c3ccccc32)C[C@H](C)N1,Potency,[4],inactive
same,Potency,[2],26.6 µM (active)
same,Potency,[3],23.7 µM (active)
COc1cccc(CCc2ccccc2OCC(CN(C)C)OC(=O)CCC(=O)O)c1 (stereo not given),Potency,[4],inactive
CCN1CCC[C@H]1CNC(=O)c1c(OC)ccc(Br)c1OC,Potency,[4],inactive
same,Potency,[2],inactive
same,Potency,[3],inactive
CCCSS/C(CCO)=C(\C)N(C=O)Cc1cnc(C)nc1N,Potency,[4],inactive
same,Potency,[2],15 µM (active)
same,Potency,[3],16.8 µM (active)
CNCCC=C1c2ccccc2CCc2ccccc21,Potency,[4],inactive
same,Potency,Papain (Carica papaya),inactive
same,Potency,[2],23.1 µM (active)
same,Potency,[3],20.6 µM (active)
CCCCOc1cc(C(=O)NCCN(CC)CC)c2ccccc2n1,Potency,[1],8.71 µM (active)
same,Potency,[4],inactive
same,Potency,[3],23.7 µM (active)
COc1cc(N)c(Cl)cc1C(=O)NC1CCN(CCCOc2ccc(F)cc2)CC1OC (stereo not given),Potency,[4],inactive
same,Potency,[2],15 µM (active)
same,Potency,[3],21.1 µM (active)
COc1ccc(C2C(=O)c3ccccc3C2=O)cc1,Potency,[4],inactive
same,Potency,[2],inactive
same,Potency,[3],inactive
Cc1cc(N)c2cc(NC(=O)Nc3ccc4nc(C)cc(N)c4c3)ccc2n1,Potency,[1],8.71 µM (active)
same,Potency,[4],inactive
same,Potency,[6],25 µM (active)
same,Potency,[7],25.1 µM (active)
same,Potency,[8],35 µM (active)
C=CCc1ccc(O)c(OC)c1,Potency,[1],inactive
same,Potency,[2],inactive
same,Potency,[3],inactive
CCCC1O[C@@H]2C[C@H]3[C@@H]4CCC5=CC(=O)C=C[C@]5(C)[C@H]4[C@@H](O)C[C@]3(C)[C@]2(C(=O)CO)O1 (stereo not given in full),Potency,[4],15.1 µM (active)
same,Potency,Papain (Carica papaya),inactive
CC(=O)Oc1ccc2c(c1)CC[C@@H]1[C@@H]2CC[C@]2(C)[C@@H](O)CC[C@@H]12,Potency,[4],inactive
same,Potency,[2],13.3 µM (active)
same,Potency,[3],8.41 µM (active)
same,Potency,[6],inactive
same,outcome,[9],inactive
same,Potency,[7],inactive
same,Potency,[8],inactive
C=C1C[C@H]2[C@@H]3C=C(C)C4=CC(=O)CC[C@]4(C)[C@H]3CC[C@]2(C)[C@@]1(OC(C)=O)C(C)=O,Potency,[1],inactive
same,Potency,[2],23.7 µM (active)
same,Potency,[3],4.22 µM (active)
CC(C)C[C@H]1C(=O)N2CCC[C@H]2[C@]2(O)O[C@](NC(=O)[C@@H]3C=C4c5cccc6[nH]c(Br)c(c56)C[C@H]4N(C)C3)(C(C)C)C(=O)N12,Potency,[1],inactive
same,Potency,[4],3.38 µM (active)
same,Potency,[6],inactive
same,outcome,[9],inactive
same,Potency,[7],inactive
same,Potency,[8],inactive
same,activity,[10],7.86%
same,"activity change, negative = inhibition",[11],3.94%
same,activity,[12],-2.85%
same,activity,[13],4.08%
CN1CCN(CCCN2c3ccccc3Sc3ccc(S(=O)(=O)N(C)C)cc32)CC1,Potency,[1],11 µM (active)
same,Potency,[3],21.1 µM (active)
COc1ccc(CCN2CCC(Nc3nc4ccccc4n3Cc3ccc(F)cc3)CC2)cc1,Potency,[4],inactive
same,Potency,[2],7.5 µM (active)
same,Potency,[3],5.31 µM (active)
O=C(CCCN1CCC(O)(c2ccc(Br)cc2)CC1)c1ccc(F)cc1,Potency,[1],2.75 µM (active)
same,Potency,[4],inactive
same,Potency,[3],18.8 µM (active)
CNCC[C@@H](Oc1ccccc1C)c1ccccc1,Potency,[4],inactive
CC(C)NC[C@@H](O)COc1cccc2ccccc12,Potency,[4],inactive
CN1CCCC(CC2c3ccccc3Sc3ccccc32)C1 (stereo not given),Potency,[1],0.0692 µM (active)
same,Potency,[4],inactive
same,Potency,[3],18.8 µM (active)
NC(=O)c1cc[n+](CC2=C(C(=O)[O-])N3C(=O)[C@@H](NC(=O)Cc4cccs4)[C@H]3SC2)cc1,Potency,[4],inactive
same,Potency,[2],inactive
same,Potency,[3],inactive
